The values that follow come from PubChem BioAssay AID686979 (National Center for Advancing Translational Sciences (NCATS), 2013).

Among all 420,000 compounds or so, about 50,000 (12%) were called active. A call without a number means that no potency is given here. About 26% were inconclusive and are not listed. For the sample, actives were picked, then their nearest neighbours and some compounds at random. Values without a mark were called inactive. Calls follow the shape of the dose curve; as a rule, active = well fitted inhibition curve with a large enough effect; inconclusive = small, poorly fitted or top-dose-only effect; inactive = flat fitted curve, though single readings scatter.
Potency is read from the fitted curve at half-maximal effect.

This assay is described as follows: qHTS for Inhibitors of human tyrosyl-DNA phosphodiesterase 1 (TDP1): qHTS in cells in presence of CPT. Also: nearly all actives have a fitted effect of over 55% in size. Conditions: chicken DT40 Tdp1-/-;hTDP1 cells + 20 nM CPT, ATP luminescence, 48 h; series mostly up to 46.2 µM. In a few lines: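 Chicken DT40 Tdp1-/- cells complemented with human TDP1, 400 cells/well, exposed to compounds plus 20 nM camptothecin for at least 48 h at 37 C; viability read as ATP content by CellTiter-Glo luminescence.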
Background: Quantitative high-throughput screening tests each substance at several concentrations.
With `CC(CCN1CCN=C1N(C)C)c1ccccc1` (centres undefined), the Potency entry is “inactive”. Consider `Cc1ccc(S(=O)(=O)N(CC(O)CN2CCCCC2)c2cccc([N+](=O)[O-])c2)cc1` (centres undefined), for which the Potency entry was “inactive”.

As to `CC1(C)NC(=O)N(CC(=O)Nc2cc(C(F)(F)F)cc(C(F)(F)F)c2)C1=O`, the Potency result is “inactive”. On the same count and under the same terms, the value for `CC(C)(C)OC(=O)C[C@@H]1C/C=C\C[C@@H](CC(=O)NCCO)C(=O)N[C@H](Cc2c[nH]c3ccccc23)COC1=O` was “inactive”; that for `C=Cc1ccc(C(=O)N2CCCC(CCC(=O)N3CCN(c4ccccn4)CC3)C2)cc1` (centres undefined) was “inactive”.

With `O=C(CN1Cc2ccccc2OC(c2ccccc2)C1)N1CCCCC1c1cccnc1` (centres undefined), the activity change, negative = growth inhibition was -0.761% [at 9.04 µM]. As to `COc1cc(NC(=O)C2CC(c3ccccc3O)=NO2)c(OC)cc1Cl` (centres undefined), the Potency entry is “inactive”.

For the compound `COc1cc2c(cc1OC)CN(C(=O)c1cc(=O)c3ccccc3o1)CC2`, the Potency was 4.11 µM (active). `O=C(NC(=S)N1CCc2ccccc21)c1ccco1`: the Potency entry is “inactive”. In the case of `COc1ccc(CNC(=O)COC(=O)C(CCSC)N2C(=O)c3ccccc3C2=O)cc1` (centres undefined), the Potency entry is “inactive”. Still for that read-out and setting: the value for `O=C(NCc1ccncc1)c1ccc(NS(=O)(=O)c2cccc([N+](=O)[O-])c2)cc1` was “inactive”.

For `Cc1cc(C)cc(NC(=O)CSc2ccccc2)c1`, the Potency result is “inactive”. As to `Cc1ccc(S(=O)(=O)n2oc(=O)c(C3CCCCC3)c2N)cc1`, the Potency result is “inactive”.

On to `C[C@@H]1CC[C@]2(O[C@@H](CCO)C[C@H](O)[C@H]2O)O1`, for which the Potency result was “inactive”.

On to `COc1ccc(S(=O)(=O)N2CCOC2CNC(=O)C(=O)NCc2ccncc2)cc1OC` (centres undefined), for which the Potency entry is “inactive”. Same read-out and setting: the value for `COc1ccc([C@H]2CC(=O)C=C(c3ccc(C)cc3)C2)cc1` was “inactive”; that for `CCNC(=O)N1CCN(S(=O)(=O)c2ccc3c(c2)OCCCO3)CC1` was “inactive”. Still for that read-out and setting: the value for `CCOC(=O)N1CCN(C(=O)c2ccc3nc4cc(Cl)ccc4c(=O)n3c2)CC1` was “inactive”; that for `COc1ccc(-c2noc(COc3ccc(Cl)c(C)c3)n2)cc1` was “inactive”; that for `CCn1c(=O)cc(SCC(=O)NCc2ccc3c(c2)OCO3)c2ccccc21` was “inactive”. For the compound `Brc1ccc(-c2csc(N/N=C/c3cccnc3)n2)cc1`, the Potency entry is “inactive”.

For the compound `CCOc1ccc(C(=O)Nc2cccc(-c3ccc4nncn4n3)c2)cc1`, the Potency was 20.6 µM (active). Same read-out and setting: the value for `COc1cc(NC(=O)c2cc3ccc4cccnc4c3[nH]2)cc(OC)c1OC` was “inactive”; that for `CCOC(=O)c1ccc(S(=O)(=O)N(CCO)Cc2cc3cc(OC)c(OC)cc3[nH]c2=O)cc1` was “inactive”. Take `CC(=O)c1cccc(NC(=O)CN2C(=O)c3cccnc3Oc3ccc(Cl)cc32)c1`: the Potency is 18.4 µM (active). As for `CC(Oc1ccc(Br)cc1)C(=O)NC1CCCCCC1` (centres undefined), the Potency entry was “inactive”.

As to `Oc1ccc(/C=N/Nc2nc(-c3ccccc3F)nc3ccccc23)c(O)c1`, the Potency is 5.8 µM (active).

For the compound `Cc1ccc(C(=O)Nc2c(C#N)c(C)c(C)n2Cc2ccccc2)cc1`, the Potency is 25.9 µM (active). On the same count and under the same terms, the same measure for `CC(C)Oc1ccc(C(=O)NC(C)(C)CO)cc1`: “inactive”; for `O=C(c1cccs1)N1CCN(Cc2ccc3c(c2)OCO3)CC1`: “inactive”; for `Cc1ccc(-c2nc(C#N)c(NCCCn3ccnc3)o2)cc1`: “inactive”. Turning to `Cc1cccc(C(=O)NCC(=O)OCC(=O)N(C)CC(=O)Nc2ccccc2Cl)c1`, the Potency entry is “inactive”. `COc1cccc(C(=O)n2ccc(-c3cccs3)n2)c1`: the Potency entry was “inactive”. In the case of `Cc1cccc(N2CCN(C(=O)c3cccc(S(=O)(=O)N4CCc5ccccc5C4)c3)CC2C)c1` (centres undefined), the Potency is 9.2 µM (active). Still for that read-out and setting: the same measure for `O=C(Cn1cc(C(F)(F)F)ccc1=O)N/N=C/c1ccc(Cl)cc1Cl`: “inactive”; for `COc1ccc(Cc2nnc(N/N=C/c3ccccc3O)[nH]c2=O)cc1OC`: 0.0184 µM (active); for `CC1Cc2ccccc2N1CC(=O)Nc1ccc(S(N)(=O)=O)cc1` (centres undefined): “inactive”. Take `Cc1ccsc1/C=N/NC(=O)Cc1cc(=O)[nH][nH]1`: the Potency result was “inactive”. Still for that read-out and setting: the value for `O=c1cc(CCl)nc2scc(-c3ccccc3)n12` was 14.6 µM (active); that for `CCOC(=O)N1CCC(NC(=O)C(NS(=O)(=O)c2ccc3c(c2)CCN3C(=O)CC)C(C)C)CC1` (centres undefined) was “inactive”; that for `O=C(CSc1nnc(-c2c[nH]c3ccccc23)o1)c1ccccc1` was “inactive”. The same measure, in the same setting: the value for `Cc1cc(C(C)(C)C)cc(C)c1N` was “inactive”; that for `O=C(OCCOc1ccccc1F)c1cc(S(=O)(=O)N2CCOCC2)ccc1F` was “inactive”; that for `COc1cccc(-c2coc3cc4oc(=O)c(CC(=O)O)c(C)c4cc23)c1` was “inactive”. In the case of `Nc1nc2c(ncn2[C@@H]2O[C@H](CNCc3ccc(OCCCN4CCOCC4)cc3)[C@@H](O)[C@H]2O)c(=O)[nH]1`, the Potency entry was “inactive”. Turning to `C[C@@H]1CN(Cc2ccc3c(c2)CN(Cc2ccc(Oc4ncccn4)cc2)CCO3)C[C@H](C)O1`, the activity change, negative = growth inhibition is -11.8% [at 9.04 µM]. Turning to `COc1ccccc1CCC(=O)NNC(=O)c1ccncc1`, the Potency result was “inactive”. Still for that read-out and setting: the value for `O=C(CSc1ccc(Cl)cc1)NC1CC1` was “inactive”.

With `Cc1c(O)cc(O)c2c(=O)c(-c3ccc(O)cc3)coc12`, the Potency result was “inactive”. Same read-out and setting: the same measure for `CNC(=O)NC(=O)C(OC(=O)c1cccc(S(=O)(=O)N2CCCCC2)c1)c1ccccc1` (centres undefined): “inactive”; for `COc1ccc(-c2cnc3c(c2)C(=O)N([C@H](C)CO)C[C@@H](C)[C@H](CN(C)Cc2ccccc2)O3)cc1`: 14.6 µM (active). With `O=C(NC1CCCCC1)C1CCC(CNS(=O)(=O)c2ccccc2)CC1` (centres undefined), the Potency entry is “inactive”. On to `COc1ccc(C2=NN(C(=O)CCC(=O)O)C(c3cccs3)C2)cc1OC` (centres undefined), for which the Potency result is “inactive”. As to `CN(CC(=O)Nc1cccc(F)c1)CC(=O)Nc1cccc([N+](=O)[O-])c1`, the Potency result was “inactive”. On the same count and under the same terms, the value for `CN1CCC(OC(=O)COc2ccc(Cl)cc2Cl)CC1` was “inactive”. The same measure, in the same setting: the same measure for `Cc1nc2ccccc2nc1N/N=C/c1ccc(O)cc1O`: 4.61 µM (active); for `CCOC(=O)c1cccc(NC(=O)CCOc2ccccc2)c1`: “inactive”.

Consider `O=[N+]([O-])c1ccc(F)cc1Oc1nc(-c2cccnc2)nc2ccccc12`, for which the Potency is 18.4 µM (active).

For `COc1cccc(-n2c(=O)c3c(C)c(C(=O)N(C)C)sc3n(CC(=O)NCCc3ccc(OC)c(OC)c3)c2=O)c1`, the Potency entry was “inactive”. Still for that read-out and setting: the same measure for `Cc1cccc(CC2(O)C(=O)Nc3ccccc32)n1` (centres undefined): “inactive”. `Nc1nc(Sc2ncccc2[N+](=O)[O-])n[nH]1`: the Potency entry was “inactive”. Turning to `Cc1oc2cc3oc(=O)ccc3cc2c1C`, the Potency entry was “inactive”. Consider `O=C(CNC(=O)COc1ccccc1)NCCc1ccccn1`, for which the Potency result was “inactive”. Take `O=C(c1nnc(-c2ccc(Cl)cc2)o1)C1CCCC1`: the Potency entry was “inactive”.
